Test results as given in ChEMBL document CHEMBL1961873, “Compounds: GSK PKIS; Assays: Nanosyn kinase panel” (2012).

Key:
[1] = target: Ribosomal protein S6 kinase alpha-6 (Homo sapiens) (UniProt Q9UK32); conditions: at 1 µM;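 also: each value is a mean inhibition of RSK4 from a GSK PKIS panel screen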
[2] = target: T1, Serine/threonine-protein kinase Sgk1 (Homo sapiens) (UniProt O00141); conditions: at 0.1 µM
T1 sequence (whole entry): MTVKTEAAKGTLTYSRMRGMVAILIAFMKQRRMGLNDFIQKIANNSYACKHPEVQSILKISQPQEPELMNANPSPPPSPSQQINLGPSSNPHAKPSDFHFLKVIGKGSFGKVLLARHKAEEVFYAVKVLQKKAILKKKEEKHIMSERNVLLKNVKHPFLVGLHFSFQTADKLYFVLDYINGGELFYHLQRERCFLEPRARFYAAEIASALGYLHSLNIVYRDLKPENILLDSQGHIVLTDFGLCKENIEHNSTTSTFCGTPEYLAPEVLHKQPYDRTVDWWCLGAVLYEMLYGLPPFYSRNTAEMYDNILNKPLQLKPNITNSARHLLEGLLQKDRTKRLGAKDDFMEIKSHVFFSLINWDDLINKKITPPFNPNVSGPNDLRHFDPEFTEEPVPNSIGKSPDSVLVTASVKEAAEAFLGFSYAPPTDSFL

[3] = target: T1, Serine/threonine-protein kinase Sgk1 (Homo sapiens); conditions: at 1 µM
[4] = target: T2, Serine/threonine-protein kinase Sgk2 (Homo sapiens) (UniProt Q9HBY8); conditions: at 0.1 µM
T2 sequence (whole entry): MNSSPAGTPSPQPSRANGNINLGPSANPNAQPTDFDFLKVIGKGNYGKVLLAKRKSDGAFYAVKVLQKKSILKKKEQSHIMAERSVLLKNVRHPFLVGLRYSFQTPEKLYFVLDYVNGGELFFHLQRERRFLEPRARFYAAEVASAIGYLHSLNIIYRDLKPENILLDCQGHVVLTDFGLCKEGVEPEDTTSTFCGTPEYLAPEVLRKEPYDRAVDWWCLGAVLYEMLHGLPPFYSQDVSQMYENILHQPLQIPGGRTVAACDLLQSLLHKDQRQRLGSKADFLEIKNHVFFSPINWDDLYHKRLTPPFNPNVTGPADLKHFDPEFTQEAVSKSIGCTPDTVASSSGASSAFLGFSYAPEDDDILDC

[5] = target: T2, Serine/threonine-protein kinase Sgk2 (Homo sapiens); conditions: at 1 µM
[6] = target: T3, Serine/threonine-protein kinase Sgk3 (Homo sapiens) (UniProt Q96BR1); conditions: at 0.1 µM
T3 sequence (whole entry): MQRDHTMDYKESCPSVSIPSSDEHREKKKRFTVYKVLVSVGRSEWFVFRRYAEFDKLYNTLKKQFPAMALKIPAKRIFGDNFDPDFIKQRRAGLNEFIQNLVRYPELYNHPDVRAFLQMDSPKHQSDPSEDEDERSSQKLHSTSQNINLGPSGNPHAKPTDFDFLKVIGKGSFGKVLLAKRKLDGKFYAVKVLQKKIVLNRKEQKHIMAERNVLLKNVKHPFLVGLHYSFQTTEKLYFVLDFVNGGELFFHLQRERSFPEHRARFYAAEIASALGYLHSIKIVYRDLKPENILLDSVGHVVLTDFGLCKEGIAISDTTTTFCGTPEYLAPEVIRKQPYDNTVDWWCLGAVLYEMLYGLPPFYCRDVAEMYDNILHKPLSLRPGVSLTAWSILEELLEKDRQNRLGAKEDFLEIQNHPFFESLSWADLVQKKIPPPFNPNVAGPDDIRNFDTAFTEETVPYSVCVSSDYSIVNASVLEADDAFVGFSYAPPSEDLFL

[7] = target: T3, Serine/threonine-protein kinase Sgk3 (Homo sapiens); conditions: at 1 µM
[8] = target: 5'-AMP-activated protein kinase catalytic subunit alpha-1 (Homo sapiens) (UniProt Q13131); conditions: at 0.1 µM
Sequence of 5'-AMP-activated protein kinase catalytic subunit alpha-1 (Homo sapiens) (Q13131 whole entry, looked up): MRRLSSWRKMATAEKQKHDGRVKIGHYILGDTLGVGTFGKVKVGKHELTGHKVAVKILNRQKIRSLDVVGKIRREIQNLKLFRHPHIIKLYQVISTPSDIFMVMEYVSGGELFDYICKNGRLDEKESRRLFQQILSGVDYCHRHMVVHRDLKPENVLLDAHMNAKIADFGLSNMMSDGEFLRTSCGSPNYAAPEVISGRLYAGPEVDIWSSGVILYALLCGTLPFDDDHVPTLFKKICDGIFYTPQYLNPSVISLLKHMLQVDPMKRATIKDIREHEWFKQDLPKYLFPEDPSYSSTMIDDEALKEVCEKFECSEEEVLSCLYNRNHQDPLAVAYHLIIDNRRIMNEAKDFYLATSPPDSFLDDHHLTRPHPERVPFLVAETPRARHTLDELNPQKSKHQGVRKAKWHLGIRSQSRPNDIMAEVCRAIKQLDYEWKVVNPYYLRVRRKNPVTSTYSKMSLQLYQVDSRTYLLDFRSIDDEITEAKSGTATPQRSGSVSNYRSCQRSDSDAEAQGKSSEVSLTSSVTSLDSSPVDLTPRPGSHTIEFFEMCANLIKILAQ

[9] = target: 5'-AMP-activated protein kinase catalytic subunit alpha-1 (Homo sapiens) (UniProt Q13131); conditions: at 1 µM
[10] = target: 5'-AMP-activated protein kinase catalytic subunit alpha-2 (Homo sapiens) (UniProt P54646); conditions: at 0.1 µM
Sequence of 5'-AMP-activated protein kinase catalytic subunit alpha-2 (Homo sapiens) (P54646 whole entry, looked up): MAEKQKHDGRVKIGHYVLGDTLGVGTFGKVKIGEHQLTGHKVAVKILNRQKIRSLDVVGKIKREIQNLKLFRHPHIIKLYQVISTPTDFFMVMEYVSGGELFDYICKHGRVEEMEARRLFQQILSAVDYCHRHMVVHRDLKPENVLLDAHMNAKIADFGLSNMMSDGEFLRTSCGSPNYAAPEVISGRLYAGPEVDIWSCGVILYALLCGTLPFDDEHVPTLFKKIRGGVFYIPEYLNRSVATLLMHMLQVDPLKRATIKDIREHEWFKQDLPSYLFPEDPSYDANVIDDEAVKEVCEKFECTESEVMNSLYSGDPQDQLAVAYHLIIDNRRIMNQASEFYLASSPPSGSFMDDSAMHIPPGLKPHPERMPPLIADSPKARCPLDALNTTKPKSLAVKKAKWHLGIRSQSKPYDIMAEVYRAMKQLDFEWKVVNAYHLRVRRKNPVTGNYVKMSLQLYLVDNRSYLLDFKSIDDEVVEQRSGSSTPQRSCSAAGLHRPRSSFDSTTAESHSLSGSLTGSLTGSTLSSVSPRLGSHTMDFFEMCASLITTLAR

[11] = target: 5'-AMP-activated protein kinase catalytic subunit alpha-2 (Homo sapiens) (UniProt P54646); conditions: at 1 µM
[12] = target: T4, NUAK family SNF1-like kinase 1 (Homo sapiens) (UniProt O60285); conditions: at 0.1 µM
T4 sequence (whole entry): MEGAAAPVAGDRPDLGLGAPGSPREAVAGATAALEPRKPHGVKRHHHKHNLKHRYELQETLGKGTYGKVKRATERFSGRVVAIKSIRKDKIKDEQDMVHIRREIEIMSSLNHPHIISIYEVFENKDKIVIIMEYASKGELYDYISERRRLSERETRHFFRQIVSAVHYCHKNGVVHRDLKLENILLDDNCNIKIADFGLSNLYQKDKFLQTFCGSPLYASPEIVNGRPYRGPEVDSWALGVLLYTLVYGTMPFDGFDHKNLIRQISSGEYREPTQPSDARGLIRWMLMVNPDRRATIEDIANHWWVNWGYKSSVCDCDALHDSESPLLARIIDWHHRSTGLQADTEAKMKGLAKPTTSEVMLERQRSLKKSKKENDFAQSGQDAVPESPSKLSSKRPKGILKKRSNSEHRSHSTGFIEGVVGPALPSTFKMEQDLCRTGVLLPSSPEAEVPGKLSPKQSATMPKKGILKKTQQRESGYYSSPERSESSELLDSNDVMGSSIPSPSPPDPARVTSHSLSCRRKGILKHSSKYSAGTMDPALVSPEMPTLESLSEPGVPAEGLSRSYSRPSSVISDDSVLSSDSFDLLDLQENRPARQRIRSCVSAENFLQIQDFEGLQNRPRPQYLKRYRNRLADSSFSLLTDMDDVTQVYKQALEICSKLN

[13] = target: T4, NUAK family SNF1-like kinase 1 (Homo sapiens); conditions: at 1 µM
[14] = target: T5, Serine/threonine-protein kinase BRSK1 (Homo sapiens) (UniProt Q8TDC3); conditions: at 0.1 µM
T5 sequence (whole entry): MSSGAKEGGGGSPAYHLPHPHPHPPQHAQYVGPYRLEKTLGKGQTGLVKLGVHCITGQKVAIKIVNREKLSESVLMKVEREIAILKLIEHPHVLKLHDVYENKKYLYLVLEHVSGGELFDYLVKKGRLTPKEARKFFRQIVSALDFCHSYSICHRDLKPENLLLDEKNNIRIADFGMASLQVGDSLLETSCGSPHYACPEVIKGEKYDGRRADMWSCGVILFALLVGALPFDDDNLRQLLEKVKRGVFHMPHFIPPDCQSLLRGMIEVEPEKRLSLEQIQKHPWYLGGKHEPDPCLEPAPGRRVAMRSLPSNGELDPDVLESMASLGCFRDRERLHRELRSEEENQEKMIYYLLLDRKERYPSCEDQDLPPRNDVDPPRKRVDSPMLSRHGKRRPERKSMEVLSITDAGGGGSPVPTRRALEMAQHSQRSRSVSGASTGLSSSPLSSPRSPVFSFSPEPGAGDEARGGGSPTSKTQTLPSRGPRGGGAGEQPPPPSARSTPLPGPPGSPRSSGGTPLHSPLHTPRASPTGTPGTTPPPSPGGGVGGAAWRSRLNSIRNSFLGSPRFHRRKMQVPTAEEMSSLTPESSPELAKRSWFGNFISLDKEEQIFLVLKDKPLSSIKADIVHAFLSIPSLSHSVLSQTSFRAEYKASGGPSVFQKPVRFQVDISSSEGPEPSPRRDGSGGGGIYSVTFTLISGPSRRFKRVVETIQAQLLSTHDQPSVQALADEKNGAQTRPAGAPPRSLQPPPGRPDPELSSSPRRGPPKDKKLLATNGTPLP

[15] = target: T5, Serine/threonine-protein kinase BRSK1 (Homo sapiens); conditions: at 1 µM
[16] = target: T6, Serine/threonine-protein kinase BRSK2 (Homo sapiens) (UniProt Q8IWQ3); conditions: at 0.1 µM
T6 sequence (whole entry): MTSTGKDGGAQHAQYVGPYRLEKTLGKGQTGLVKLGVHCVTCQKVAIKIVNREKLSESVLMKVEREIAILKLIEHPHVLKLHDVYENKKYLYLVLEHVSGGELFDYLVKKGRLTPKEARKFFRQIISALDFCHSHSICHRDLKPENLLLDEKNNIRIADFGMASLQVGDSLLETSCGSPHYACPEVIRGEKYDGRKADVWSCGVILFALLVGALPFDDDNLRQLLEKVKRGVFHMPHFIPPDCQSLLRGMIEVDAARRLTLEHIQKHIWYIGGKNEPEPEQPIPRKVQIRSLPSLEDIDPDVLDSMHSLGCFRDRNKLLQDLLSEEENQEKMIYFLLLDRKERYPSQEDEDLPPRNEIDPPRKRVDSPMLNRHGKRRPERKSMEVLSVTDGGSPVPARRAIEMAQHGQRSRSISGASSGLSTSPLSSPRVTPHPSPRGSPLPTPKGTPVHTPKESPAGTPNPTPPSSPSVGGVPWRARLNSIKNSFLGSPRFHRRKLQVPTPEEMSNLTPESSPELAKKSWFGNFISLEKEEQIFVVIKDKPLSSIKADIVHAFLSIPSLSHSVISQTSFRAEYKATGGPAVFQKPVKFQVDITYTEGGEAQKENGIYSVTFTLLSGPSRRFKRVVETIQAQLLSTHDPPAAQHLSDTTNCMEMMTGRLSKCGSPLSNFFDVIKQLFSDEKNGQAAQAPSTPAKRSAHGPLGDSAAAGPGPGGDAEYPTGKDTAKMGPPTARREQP

[17] = target: T6, Serine/threonine-protein kinase BRSK2 (Homo sapiens); conditions: at 1 µM
[18] = target: Calcium/calmodulin-dependent protein kinase type 1D (Homo sapiens) (UniProt Q8IU85); conditions: at 0.1 µM
Sequence of Calcium/calmodulin-dependent protein kinase type 1D (Homo sapiens) (Q8IU85 whole entry, looked up): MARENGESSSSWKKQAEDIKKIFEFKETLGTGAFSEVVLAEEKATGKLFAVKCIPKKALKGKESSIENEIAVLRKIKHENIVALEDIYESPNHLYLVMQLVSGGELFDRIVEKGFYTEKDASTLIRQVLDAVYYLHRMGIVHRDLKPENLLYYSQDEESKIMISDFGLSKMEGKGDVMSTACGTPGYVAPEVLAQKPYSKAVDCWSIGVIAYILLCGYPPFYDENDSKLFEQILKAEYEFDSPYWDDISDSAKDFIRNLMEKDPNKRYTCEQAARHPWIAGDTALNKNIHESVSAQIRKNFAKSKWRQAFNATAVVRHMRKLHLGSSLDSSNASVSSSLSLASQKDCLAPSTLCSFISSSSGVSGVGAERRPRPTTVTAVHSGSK

[19] = target: Calcium/calmodulin-dependent protein kinase type 1D (Homo sapiens) (UniProt Q8IU85); conditions: at 1 µM
[20] = target: Calcium/calmodulin-dependent protein kinase type II subunit alpha (Homo sapiens) (UniProt Q9UQM7); conditions: at 0.1 µM;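 also: reported values are averages (mean inhibition of CAMK2A)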
Sequence of Calcium/calmodulin-dependent protein kinase type II subunit alpha (Homo sapiens) (Q9UQM7 whole entry): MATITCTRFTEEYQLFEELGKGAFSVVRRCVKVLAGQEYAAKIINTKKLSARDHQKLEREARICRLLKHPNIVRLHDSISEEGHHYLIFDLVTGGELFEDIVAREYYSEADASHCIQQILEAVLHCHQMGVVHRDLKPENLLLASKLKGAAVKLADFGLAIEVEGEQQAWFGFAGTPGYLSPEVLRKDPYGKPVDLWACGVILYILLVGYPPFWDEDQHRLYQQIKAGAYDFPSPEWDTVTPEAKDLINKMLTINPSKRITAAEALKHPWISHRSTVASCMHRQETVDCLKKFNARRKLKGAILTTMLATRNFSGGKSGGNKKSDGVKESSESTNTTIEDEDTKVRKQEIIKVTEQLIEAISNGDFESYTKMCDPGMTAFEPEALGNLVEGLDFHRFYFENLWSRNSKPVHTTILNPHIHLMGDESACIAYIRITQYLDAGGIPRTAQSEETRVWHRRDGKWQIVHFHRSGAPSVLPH

Sequence of Ribosomal protein S6 kinase alpha-6 (Homo sapiens) (Q9UK32 whole entry): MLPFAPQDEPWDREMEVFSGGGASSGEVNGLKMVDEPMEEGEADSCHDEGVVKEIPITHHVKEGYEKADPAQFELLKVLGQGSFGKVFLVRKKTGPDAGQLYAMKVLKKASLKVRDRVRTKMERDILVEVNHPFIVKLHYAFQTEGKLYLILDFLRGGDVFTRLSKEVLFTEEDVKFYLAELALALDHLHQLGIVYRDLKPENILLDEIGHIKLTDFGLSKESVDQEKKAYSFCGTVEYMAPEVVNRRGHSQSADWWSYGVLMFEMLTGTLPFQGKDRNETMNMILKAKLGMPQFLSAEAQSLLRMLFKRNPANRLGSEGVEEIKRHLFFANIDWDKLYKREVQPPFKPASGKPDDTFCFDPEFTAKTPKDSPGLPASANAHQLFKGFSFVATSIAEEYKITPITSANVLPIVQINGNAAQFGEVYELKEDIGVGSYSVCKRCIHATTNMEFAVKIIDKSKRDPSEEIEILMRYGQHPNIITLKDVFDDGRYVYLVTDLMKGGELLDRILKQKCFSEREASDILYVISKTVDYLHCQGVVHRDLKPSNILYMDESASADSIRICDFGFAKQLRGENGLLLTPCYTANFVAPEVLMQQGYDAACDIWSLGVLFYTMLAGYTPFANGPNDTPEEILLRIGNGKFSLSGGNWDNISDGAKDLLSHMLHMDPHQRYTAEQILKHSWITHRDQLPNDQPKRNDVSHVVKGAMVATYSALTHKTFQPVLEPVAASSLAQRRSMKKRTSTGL

Compound	inhibition [1] [%]	inhibition [2] [%]	inhibition [3] [%]	inhibition [4] [%]	inhibition [5] [%]	inhibition [6] [%]	inhibition [7] [%]	inhibition [8] [%]	inhibition [9] [%]	inhibition [10] [%]	inhibition [11] [%]	inhibition [12] [%]	inhibition [13] [%]	inhibition [14] [%]	inhibition [15] [%]	inhibition [16] [%]	inhibition [17] [%]	inhibition [18] [%]	inhibition [19] [%]	inhibition [20] [%]
COc1ccc2cc(-c3c(-c4ccncc4)nc(-c4ccc(S(C)(=O)=O)cc4C)n3C)ccc2c1	2.04	3.01	4.51	5.05	4.24	2.89	4.29	3.65	2.77	4.21	3.5	-2.12	4.31	1.72	1.23	1.12	3.04	1.08	1.85	2.82
O=C1NC(=O)C(c2cccc(Cl)c2)=C1Nc1ccc(Cl)c(C(=O)O)c1	3.09	3.35	8.21	0.84	3.07	2.77	4.64	3.69	3.89	-0.69	-4.09	-9.56	3.08	-0.75	0.27	1.73	2.47	-1.22	-0.07	3.4
